The record followed here is PubChem BioAssay (NCATS).

Several values for one entry are separate records, joined by “and”; a condition that tells them apart may be missing. Equal values may be shown once. Unmarked numbers belong to inactive results. Inconclusive results are not listed. Activity calls are given as the source filed them. Unless noted, calls follow the shape of the dose curve; as a rule, active = well fitted curve in the direction sought with a large enough effect; inconclusive = small, poorly fitted or top-dose-only effect, or another doubt; inactive = no such curve, though single readings can be large; an effect the other way counts as inactive or inconclusive.

The test system of experiment [1] is Tov-21-G. Description: Primary qHTS to identify gynecologic anti-cancer compounds using libraries of approved drugs and bioactive compounds (AID 1345084). Also: nearly all actives have a fitted effect of over 55% in size. Also: potency is read from the fitted curve at half-maximal effect. The conditions noted are these: Gynecologic cancer cell panel viability, ATPlite luminescence, 48 h; series mostly up to 57.5 µM. A digest of the protocol:
(§1)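 Measured: luminescence after ATPlite addition (15 min, RT). Exposure: 48 h, 37 C, 5% CO2.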
In general terms: Quantitative high-throughput screening tests each substance at several concentrations.

Experiment [2] concerns Tov112D. The description is as above. The conditions noted are these: Gynecologic cancer cell panel viability, ATPlite luminescence, 48 h; series mostly up to 57.5 µM. The essentials:
as §1
(In ATP-based viability assays light output follows the ATP content of the culture.)

A short description of experiment [3]: Drug repurposing screens with cells derived from glioblastoma tumor samples (AID 1345199). Also: nearly all actives have a fitted effect of over 40% in size. Also: potency is read from the fitted curve at half-maximal effect. As to activity, negative = cell killing: % is scaled to controls: 0 for no effect and ±100 for the full control effect. Particulars: GBM patient neurospheres viability, ATP luminescence, 48 h. The essentials: (§2)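 Primary testing used CD133+ neurospheres from four GBM patients, seven concentrations, 48 h exposure and ATP-based viability; confirmation added three slower-growing patient lines.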

Experiment [4] concerns astro. Described as above. The conditions noted are these: viability, ATP luminescence, 48 h; series mostly up to 45.9 µM. A digest of the protocol: as §2
In experiment [5] the target is Nuclear receptor subfamily 1 group I member 2 (Rattus norvegicus) (UniProt Q9R1A7). The experiment can be described thus: qHTS assay for small molecule activators of the rat pregnane X receptor (rPXR) signaling pathway (AID 651751; call rule not given here; also: 0% is about no effect). The conditions noted are these: rPXR reporter cells, luciferase (One-Glo), 24 h.
The nature of experiment [6]: qHTS assay for small molecule activators of the human pregnane X receptor (PXR) signaling pathway (AID 720659; call rule not given here; also: 0% is about no effect). The conditions noted are these: DPX-2 HepG2 CYP3A4-luciferase, 24 h; series mostly up to 92.3 µM.
Experiment [7] in a line: qHTS assay to identify inhibitors of the type 1 interferon - major histocompatibility complex class I in skeletal muscle: Counter screen cell viability and HiBit confirmation (AID 1347412). Also: % is scaled to controls: 0 for no effect and ±100 for the full control effect; nearly all actives have a fitted effect of over 60% in size. Particulars: iHSKM muscle cells + IFN-b, HiBiT or CellTiter-Glo, 24 h, at 45.9 µM (top of the series). A digest of the protocol:
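Luminescence read-out: Nano-Glo HiBiT lytic signal from C-terminally HiBiT-tagged HLA-B in CRISPR-edited human myoblasts, plus CellTiter Glo ATP as viability counter screen. IFN-beta 4.0 ng/ml; 24 hrs treatment at 37 C, 5% CO2.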

[8] abbreviates: at 45.9 µM (top of the series), tumour line B.
Where [9] appears, read: at 45.9 µM (top of the series), tumour line D.
Where [10] appears, read: at 46.1 µM (top of the series), tumour line C.
[11] abbreviates: at 20 µM (top of the series), tumour line C.

Chain of Nuclear receptor subfamily 1 group I member 2 (Rattus norvegicus) (Q9R1A7 whole entry, looked up): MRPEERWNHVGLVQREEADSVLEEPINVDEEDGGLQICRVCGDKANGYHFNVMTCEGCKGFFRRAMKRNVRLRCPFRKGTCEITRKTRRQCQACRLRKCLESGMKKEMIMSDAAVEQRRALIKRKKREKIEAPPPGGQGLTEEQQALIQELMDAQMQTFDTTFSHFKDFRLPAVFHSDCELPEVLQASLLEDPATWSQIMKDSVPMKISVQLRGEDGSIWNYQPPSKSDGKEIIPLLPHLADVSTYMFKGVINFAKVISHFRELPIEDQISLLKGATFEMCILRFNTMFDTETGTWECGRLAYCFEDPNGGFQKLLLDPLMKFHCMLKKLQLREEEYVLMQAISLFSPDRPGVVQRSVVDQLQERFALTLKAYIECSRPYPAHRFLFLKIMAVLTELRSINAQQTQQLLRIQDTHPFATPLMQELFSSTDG

As for `CC1(C)S[C@@H]2[C@H](NC(=O)[C@H](N)c3ccccc3)C(=O)N2[C@H]1C(=O)O`, the Potency entry in experiment [1], in experiment [2] and in experiment [4] was “inactive” each time. Also, the results for the activity, negative = cell killing in experiment [3] (setting [8]), in experiment [3] (setting [9]) and in experiment [3] (setting [10]) were -7.71%, 10.7% and 12.5%, respectively. The max response in experiment [5] is -3.75%. The outcome in experiment [6] was inactive.

`CCCC(=O)OC[C@@H](OC(=O)CCC)[C@@H](OC(=O)CCC)[C@H](Cn1c2nc(=O)[nH]c(=O)c-2nc2cc(C)c(C)cc21)OC(=O)CCC`: the Potency result in experiment [1], in experiment [2] and in experiment [4] was “inactive” in each case. For the same molecule, the activity, negative = cell killing in experiment [3] (setting [10]) was -29.1%. The Potency is 8.91 µM (active) in experiment [3] (tumour line A) and 12.6 µM (active) in experiment [3] (tumour line D).

Consider `COC(=O)C1=C(C)NC(C)=C(C(=O)OC)C1c1cccc(NC(=O)NCCCN2CCC(c3cccc(OC)c3)CC2)c1`, for which, in experiment [1], the Potency entry was “inactive”. The figures for the activity change, negative = inhibition in experiment [7] (HiBiT) and in experiment [7] (Viability) were -3.18% and -19.5%, respectively.

With `O=C(O)/C=C\C(=O)O`, the Potency result in experiment [1] and in experiment [2] was “inactive” in each case. The max response in experiment [5] was 4.35%. The molecule was classed as inactive in experiment [6].

As for `Cc1cc(O)c2ccccc2c1O`, in experiment [2], the Potency entry was “inactive”. Besides, in experiment [3] (setting [10]), the activity, negative = cell killing is 5.51%. Also, the Potency in experiment [3] (tumour line A) was 35.5 µM (active).

As for `CN1[C@@H]2CC[C@H]1CC(OC(=O)C(CO)c1ccccc1)C2` (some centres not stated), the Potency result in experiment [1] and in experiment [2] was “inactive” in each case. The activity, negative = cell killing in experiment [3] (setting [8]) is -12.1% and -3.29%; in experiment [3] (setting [9]), -9.67% and -14.2%; in experiment [3] (setting [10]) it was 4.75% and 11.7%. The result in experiment [6] was inactive.

For the molecule `C/C(=N\O)c1ccc(OCC(=O)N2CCCCC2)cc1`, the Potency result in experiment [2] is “inactive”.

In the case of `O=c1[nH]c2ccccc2n1CCCN1CCN(C(c2ccccc2)c2ccccc2)CC1`, the Potency entry in experiment [2] and in experiment [4] was “inactive” each time.

For the molecule `COc1ccc(-c2cc(=S)ss2)cc1`, the Potency result in experiment [1], in experiment [2] and in experiment [4] was “inactive” throughout. In addition, the activity, negative = cell killing is -21.5% in experiment [3] (setting [8]), -22.3% in experiment [3] (setting [9]) and -27.4% in experiment [3] (setting [10]).

Consider `CN(C)c1ccc(N=NS(=O)(=O)O)cc1`, for which the Potency entry in experiment [1] is “inactive”. The activity, negative = cell killing in experiment [3] (at 91.6 µM (top of the series), tumour line B) was -16.9%. Further, the result in experiment [6] was inactive.

Turning to `Cc1nc2ccccc2n1Cc1ccc(Cl)cc1`, the Potency result in experiment [1] and in experiment [2] was “inactive” throughout. Also, the Potency in experiment [4] is 3.16 µM (active).

Regarding `CN1CC(=O)N/C1=N/C(=O)Nc1cccc(Cl)c1`, the Potency result in experiment [1], in experiment [2] and in experiment [4] was “inactive” throughout. Moreover, the activity, negative = cell killing in experiment [3] (setting [8]) was -4.72% and 3.17%; in experiment [3] (setting [9]) it was -5.4% and -21.8%; in experiment [3] (setting [10]), -23.8% and 2.92%.

Turning to `Nc1ccc(O)c([N+](=O)[O-])c1`, the Potency entry in experiment [1] and in experiment [2] was “inactive” throughout. Moreover, the max response in experiment [5] was -2.38% and -0.765%. The outcome in experiment [6] was inactive.

Consider `COc1cc2c3cc1Oc1cc(ccc1O)C[C@@H]1c4c(cc(OC)c(O)c4Oc4ccc(cc4)C[C@@H]3N(C)CC2)CC[N+]1(C)C`, for which the Potency result in experiment [1], in experiment [2] and in experiment [4] was “inactive” in each case. For the same molecule, the activity, negative = cell killing in experiment [3] (setting [8]) is 1%; in experiment [3] (setting [9]), -8.25%; in experiment [3] (setting [10]), 7.69%.

As for `C#CC1(O)CC[C@H]2[C@@H]3CCC4=CCCC[C@@H]4[C@H]3CC[C@@]21C` (some centres not stated), the Potency entry in experiment [1], in experiment [2] and in experiment [4] was “inactive” in each case. Also, in experiment [3] (setting [11]), the activity, negative = cell killing is -10.1%. Further, the Potency in experiment [3] (tumour line A) is 11.2 µM (active).

Take `O=C(/C=C/c1ccccc1)NCCO`: the Potency entry in experiment [1], in experiment [2] and in experiment [4] was “inactive” each time. Also, the values for the activity, negative = cell killing in experiment [3] (setting [8]), in experiment [3] (setting [9]) and in experiment [3] (setting [10]) were -16.2%, -5.87% and -18.2%, respectively.

As for `Nc1ccc([N+](=O)[O-])cc1O`, the Potency result in experiment [1] and in experiment [2] was “inactive” throughout. Further, the max response in experiment [5] is -5.85% and -4.85%. Further, the outcome in experiment [6] was inactive.

As for `CCOc1ccc2nc(S(N)(=O)=O)sc2c1`, the Potency entry in experiment [1], in experiment [2] and in experiment [4] was “inactive” in each case. In addition, the activity, negative = cell killing was -0.995% in experiment [3] (setting [8]), -17.7% in experiment [3] (setting [9]) and 1.48% in experiment [3] (setting [10]).

For `O=C(O)c1cc(O)c(O)c(O)c1`, the Potency entry in experiment [1] and in experiment [2] was “inactive” in each case. In addition, the values for the activity, negative = cell killing in experiment [3] (setting [8]), in experiment [3] (setting [9]) and in experiment [3] (setting [10]) were -10.4%, -20.6% and 20.7%, respectively. Further, in experiment [5], the max response was -9.5%. For the same molecule, the outcome in experiment [6] was inactive.

For the molecule `CCCCC1C(=O)N(c2ccccc2)N(c2ccc(O)cc2)C1=O` (configuration not stated), the Potency in experiment [2] is 22.4 µM (active); in experiment [3] (tumour line A), 7.94 µM (active). Besides, the activity, negative = cell killing in experiment [3] (setting [11]) is -14.9%.

Take `CCCCC[C@H](O)/C=C/[C@@H]1[C@@H](C/C=C\CCCC(=O)O)[C@@H](O)C[C@H]1O`: the activity, negative = cell killing in experiment [3] (setting [11]) is -5.83%; in experiment [3] (at 21.2 µM (top of the series), tumour line B) it was 0.321%; in experiment [3] (at 21.2 µM (top of the series), tumour line D), -15.4%.

As for `CCOC(=O)C1=C(C)NC(C)=C(C(=O)OCC)C1c1c(F)c(F)c(F)c(F)c1F`, the activity change, negative = inhibition in experiment [7] (HiBiT) is -2.44%.

With `O=S(=O)(c1cccc2c(I)cccc12)N1CCCNCC1`, the activity change, negative = inhibition in experiment [7] (HiBiT) is -4.28%.
